# This is a sample that favours compounds with a hit; in the whole collection about 3.1% have one here.
# PP5 inh = blocks human protein phosphatase 5 activity | P53041 | AID 1987 | inhibition, % at 6.7 µM | purified PP5c, OMFP substrate fluorescence | actives 0.18% (n = 320,000);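 active means inhibition above the campaign's mean inhibition across all tested compounds plus 3 SD, cut at about 9.5% in these data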;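 further: 0% = DMSO only and 100% = 100 µM cantharidin control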
# Beta apoptosis = blocks beta cell apoptosis. protection from apoptosis, % (test concentration not listed). actives 0.8% (n = 300,000). INS-1E cytokine-induced death, ATP luminescence, 48 h; percent of positive-control rescue, neutral wells zero. AID 435005;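 active means Every replicate reaches about 75%, or at least half do and their mean reaches it too, limit read from the data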;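 further: 0% = cytokine-treated negative control wells and 100% = positive control rescue; higher means more ATP so stronger rescue from cytokine killing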
# SKKanGAS inh = blocks kanamycin growth of S. pyogenes SKKanGAS strain. BacTiter-Glo, 6 h. inhibition, % at 7.5 µM. actives 1.3% (n = 300,000). AID 1662;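 active means mean replicate score, as percent of positive control median, at least 50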;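 further: strain carries kanamycin resistance gene driven by streptokinase promoter and grows in 40 µg/ml kanamycin; loss of luminescence reflects streptokinase promoter inhibition or plain growth inhibition; 0% = median of DMSO wells and 100% = positive control at its reference dose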
# CSC inhib = blocks cancer stem cells; cancer stem cell-like cells viability, luminescence; inhibition, % at 7.5 µM; actives 1.1% (n = 300,000); AID 2717; in the data active means inhibition above about 75%; tested in HMLE shEcad cells
# PP1 inh = blocks human PP1-alpha phosphatase, a PP5 counter-screen. P62136. purified PP1alpha, OMFP fluorescence. inhibition, % at 6.7 µM. actives 0.9% (n = 320,000). AID 2235;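 active means inhibition above the mean inhibition of all tested compounds plus 3 SD, computed separately for each screening campaign, cut at about 15% in these data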
# Target sequence (P62136 whole entry, looked up): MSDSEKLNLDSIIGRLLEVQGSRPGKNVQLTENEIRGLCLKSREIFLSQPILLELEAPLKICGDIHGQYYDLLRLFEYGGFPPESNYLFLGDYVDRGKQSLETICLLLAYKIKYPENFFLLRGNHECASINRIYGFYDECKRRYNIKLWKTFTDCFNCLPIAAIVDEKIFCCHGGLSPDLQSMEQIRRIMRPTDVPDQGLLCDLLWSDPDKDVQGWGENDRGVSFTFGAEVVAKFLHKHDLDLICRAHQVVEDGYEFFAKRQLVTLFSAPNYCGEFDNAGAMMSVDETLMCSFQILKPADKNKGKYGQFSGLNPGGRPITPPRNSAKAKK
# * marks the source's active call; other numbers are inactive results; · = not tested or not shown.
SMILES,PP5 inh,Beta apoptosis,SKKanGAS inh,CSC inhib,PP1 inh
CC(C)c1ccc(N2C(=O)/C(=C/N(C)C)SC2=S)cc1,-0.5,13.6,86.3*,22.1,-1.9
CCOc1cc(C(=O)Nc2cc3c(cc2N2CCOCC2)n(C)c(=O)n3C)cc(OCC)c1OCC,2.3,12.9,3.7,-2.1,-1.0
CC1CCN(CCCNC(=O)c2ccc3c(=O)n(Cc4ccc(Cl)cc4)c(=S)[nH]c3c2)CC1,-0.5,-6.3,14.0,88.0*,5.5
Cc1onc(-c2ccccc2Cl)c1C(=O)Nc1sc2c(c1C#N)CCC2,-1.8,9.2,7.5,18.4,1.0
COc1ccc(CCNC(=O)c2nn(C)c3c2CS(=O)(=O)c2ccccc2-3)cc1OC,-0.5,-0.7,3.3,10.2,-1.5
COc1ccc(C2=Nn3c(nnc3-c3ccccc3OC)SC2)cc1OC1CCOC1 (stereo not given),·,7.0,·,46.2,·
COCCCNCC(O)C(F)(F)F (stereo not given),1.2,-0.4,-1.4,-7.3,-3.1
CC1CN(S(=O)(=O)c2cccc(C(=O)NCC3COc4ccccc4O3)c2)CC(C)O1 (stereo not given),1.2,2.0,·,-10.6,-1.4
CCCc1nc(NC2CCCCC2)c(C#N)c2c1COC(C)(C)C2,1.4,3.1,60.0*,105.8*,-1.9
CN(C(=O)CSc1nncc2ccccc12)c1ccccc1,·,1.7,·,-11.3,·
O=C(COC(=O)COc1ccccc1)NC12CC3CC(CC(C3)C1)C2,2.6,-4.1,·,·,1.3
CC(=O)Nc1nc2ccccc2n1Cc1ccccc1C,0.2,-13.3,25.1,·,-5.3
Cc1c(NS(=O)(=O)c2ccc(NC(=O)CCC(=O)O)cc2)c(=O)n(-c2ccccc2)n1C,4.0,-10.6,-27.8,-6.0,0.5
C=CCn1c(O)c(N=NC(=S)Nc2cccc(C)c2)c2ccccc21,3.6,59.9,94.3*,44.0,5.8
O=Cc1cc2ccccc2nc1SCc1ccc(Cl)cc1,1.8,25.3,51.4*,87.7*,-1.2
CC(C)C(=O)Nc1ccc(C(=O)NCc2cccnc2)cc1,0.8,106.6*,-0.3,44.1,-1.9
Cc1csc(NC(=O)COCC(=O)O)c1-c1nc2ccccc2s1,2.0,-3.6,50.5*,0.5,-1.3
COc1ccc(-c2nnc(NC(=O)c3cc(Cl)ccc3Cl)o2)cc1,0.3,7.4,86.1*,21.8,9.4
NC(N)=N/N=C/c1ccc(OCc2ccccc2)cc1,0.5,81.8*,6.4,35.9,7.6
Cc1ccc2sc(N(CCCN(C)C)C(=O)c3ccc(S(=O)(=O)N(C)Cc4ccccc4)cc3)nc2c1C,4.7,·,40.0,-7.1,17.0*
COc1cc2cnc(-c3ccccc3)c(-c3cccc(C(F)(F)F)c3)c2cc1OC,3.5,3.8,·,127.8*,1.7
OCCC#Cc1ccc(CN2CCN(C3CCCCC3)C(CCO)C2)cc1 (stereo not given),-0.5,0.7,2.7,·,-1.9
CCOc1ccc(N(C)S(=O)(=O)c2ccc(C)c(C(=O)OCC(=O)c3c[nH]c4ccccc34)c2)cc1,1.7,75.0*,12.1,17.0,-1.7
C=CCn1c(O)c(N=NC(=S)Nc2ccccc2F)c2ccccc21,-2.9,56.3,100.8*,2.4,0.4
Cn1nc(-c2ccccc2F)c2cc(C(=O)Nc3ccc4c(c3)OCCO4)sc21,2.9,49.7,26.4,77.1*,2.0
SMILES,PP5 inh,Beta apoptosis,SKKanGAS inh,CSC inhib,PP1 inh
NC(N)=NS(=O)(=O)c1ccc(NC(=S)NC(=O)c2sc3ccccc3c2Cl)cc1,1.4,-5.4,-4.7,7.3,15.9*
O=C1CC[C@@H](O)CCN1CC[C@H](Sc1ccc(Br)cc1)c1ccccc1,1.9,-1.1,·,-4.3,-3.4
Cc1nnc(NC(=O)CSc2nnc(CC(=O)Nc3ccccc3Cl)n2C)s1,2.4,-5.9,1.2,8.6,-0.8
COc1ccc(NC(=O)CSCC(=O)Nc2ccc(C)c(S(=O)(=O)N3CCCCCC3)c2)cc1,0.3,-0.4,-0.9,·,-6.5
O=[N+]([O-])c1cc(-c2cnc3ccccc3n2)ccc1Oc1ccc(Cl)cc1,0.0,4.7,0.5,76.7*,4.6
Cc1ccnc(NC(=O)c2ccc(NS(=O)(=O)/C=C/c3ccccc3)cc2)c1,2.4,-2.3,18.1,-4.9,0.3
C[C@@H](CSc1ccc(Br)cc1)CN1CC[C@H](NC(=O)OCc2ccccc2)CCC1=O,·,3.4,·,91.4*,·
CCOc1ccc(Cl)cc1S(=O)(=O)N1CCC(C(=O)N2CCCC2)CC1,-1.5,-3.1,-1.4,-15.8,-1.9
Cc1ccc(NC(=O)CCC(=O)N/N=C/c2cc([N+](=O)[O-])ccc2O)cc1,-0.8,5.7,3.5,18.3,-3.0
O=C(Nc1cc(-c2ccccc2)[nH]n1)c1ccccc1F,-1.8,4.8,-4.5,22.5,2.4
CC(/C=C1\SC(=Nc2cccnc2)NC1=O)=C\c1ccccc1,-0.2,16.1,56.1*,60.7,1.9
